# Hit rate of the full screen: of about 94,000 compounds, about 20 (0.02%) were called active. Another 1% or so got no clear call; they are omitted. Calls follow the shape of the dose curve; as a rule, active = well fitted activation curve with a large enough effect; inconclusive = small, poorly fitted or top-dose-only effect; inactive = flat fitted curve, though single readings scatter. These entries were drawn from the full list.
# Assay: qHTS of alpha-syn Inhibitors: NCGC Sytravon Library Screen
# Conditions: S. cerevisiae alpha-synuclein toxicity rescue, BacTiter-Glo growth, 24 h; series mostly up to 46.1 µM
# Source text: The goal of this project is to identify new chemical probes capable of reversing the toxicity associated with the Parkinson disease-related protein, alpha-synuclein. Compounds will be selected on their ability to restore growth in yeast cells expressing toxic levels of alpha-synuclein. These compounds will provide a complementary approach to deciphering the tangled mechanisms of toxicity and protection that we have uncovered through genome-wide genetic screens and are beginning to uncover in a large-scale proteomics analysis with mass spectroscopy. To this end, a miniaturized assay was developed to be screened against the Molecular Libraries Small Molecule Repository (MLSMR) to discover alpha-synuclein inhibitors. […] The phenotype of interest will be that of an Activator and this screen is run against the NCGC Sytravon Library collection. NIH Chemical Genomics Center [NCGC] NIH Molecular Libraries Probe Centers Network [MLPCN] MLPCN Grant: NS060957 Assay Submitter (PI): Susan Lindquist, Whitehead Institute/MIT
# Dispense 2.5 microL yeast galactose medium per 1536-well plate, pin compound, dispense 2.5 microL alpha-synuclein expressing yeast in galactose medium at OD600=0.02 (pregrown in raffinose medium to mid-log phase) per well, incubate for 24 hr at 30 deg C, and cell growth will be measured using 5 microL of Bactiter/Glo reagent to entire plate and read using Luminescence Protocol in ViewLux.
row,SMILES,outcome
1,O=C(Nc1ccccc1)C1CC(=O)n2c(nc3ccccc32)N1 (stereo not given),inactive
2,Cc1ccc(C=O)c([B-](F)(F)F)c1,inactive
3,O=C(CNc1ccccc1N1CCCC1=O)Nc1cc(Cl)ccc1-n1cncn1,inactive
4,O=C(/C=C/Nc1ccc(S(=O)(=O)Nc2cnc3ccccc3n2)cc1)c1cccnc1,inactive
5,CCOC(=O)c1cc(-c2sc(NC(=O)c3ccccc3)nc2C)n(CCO)n1,inactive
6,COc1ccc2oc(C(=O)N(CC(C)C)C3CCS(=O)(=O)C3)c(C)c2c1 (stereo not given),inactive
7,CN(CCN1CCOCC1)Cc1nc(-c2ccc3c(c2)OCO3)no1,inactive
8,COCOCCn1cc(CN2CCS(=O)(=O)N(Cc3ccc(-c4ccccc4)cc3)C(CC(C)C)C2=O)nn1 (stereo not given),inactive
9,CCc1nnc(NC(=O)c2ccco2)s1,inactive
10,Cn1ccc(=NC=C(C#N)C#N)c2ccccc21,inactive
11,COc1cc(NS(=O)(=O)c2ccc(NC(=S)NC(=O)c3ccccc3)cc2)nc(OC)n1,inactive
12,O=C(OCc1nnc(-c2ccccc2)o1)c1cc(=O)[nH]c2ccccc12,inactive
13,O=C1[C@H]2[C@@H](c3ccc(C(F)(F)F)cc3)N[C@]3(CCCN(Cc4ccc(Cl)cc4)C3=O)[C@H]2C(=O)N1Cc1ccccc1,inactive
14,Cn1cnnc1SCC(=O)NNC(=O)COc1ccc(Br)cc1,inactive
15,Cc1ccc(N(C(=O)Cc2cccs2)C(C(=O)NCC2CCCO2)c2ccncc2)cc1 (stereo not given),inactive
16,COc1ccccc1NC(=O)CCSc1nnc(-c2ccc(O)cc2)o1,inactive
17,O=C(OCc1cn([C@H]2C[C@H](c3ccccc3)N(C(=O)c3cccs3)C[C@@H]2O)nn1)c1ccccc1,inactive
18,COc1ccc(NC(=O)CN(C)C(=O)c2cc(C)oc2C)cc1,inactive
19,Cc1noc(C)c1COc1ccccc1C(=O)N(C)CC(=O)Nc1cccc(F)c1,inactive
20,COc1ccc(N(C(=O)c2snc(C(N)=O)c2N)C(C(=O)NC2CCCC2)c2ccc(C)o2)c(OC)c1 (stereo not given),inactive
21,NS(=O)(=O)c1ccc(NC(=S)NC(=O)c2cccnc2)cc1,inactive
22,C=C(C)COc1ccc(-c2nc(N)ncc2-c2ccccc2OC)c(O)c1,inactive

row,SMILES,outcome
1,Cc1cccc(OCC(=O)NCCCNC(=O)c2ccccn2)c1,inactive
2,O=C(NC1CCCC1)C1CC(=O)N(c2ccc(F)cc2)C1 (stereo not given),inactive
3,CO/N=C/c1cn(-c2ccc(Cl)cc2)nn1,inactive
4,CC(OC(=O)c1ccc(NC(=O)CC#N)cc1)C(=O)Nc1ccc(S(=O)(=O)N2CCCC2)cc1 (stereo not given),inactive
5,Cc1cccc(C)c1NC(=O)CS(=O)CC(=O)N1CCN(c2ccccc2)CC1 (stereo not given),inactive
6,CCOc1ccc(NS(=O)(=O)c2ccc(C(=O)NCC(c3ccccc3OC)N3CCCC3)cc2)cc1 (stereo not given),inactive
7,O=[N+]([O-])c1ccc(C(S(=O)(=O)Cc2ccccc2)S(=O)(=O)Cc2ccccc2)cc1,inactive
8,O=C(NCc1ccc(Cl)cc1)C(=O)NCC1CCCN1S(=O)(=O)c1cccs1 (stereo not given),inactive
9,O=C(CNC(=O)N1CC(=O)Nc2ccccc21)Nc1ccc(Br)cc1F,inactive
10,O=C(c1ccc(N2CCCC2=O)cc1)N1CCN(c2ccc(C(F)(F)F)cc2[N+](=O)[O-])CC1,inactive
11,Cc1ccc(CN2CC(C(=O)N3CCN(S(=O)(=O)c4ccccc4)CC3)CC2=O)cc1 (stereo not given),inactive
12,CCN(C(=O)C1CCCN(c2nc(-c3ccc(OC)cc3)no2)C1)c1ccc(OC)cc1 (stereo not given),inactive
13,CN(C)c1ccc(C2Nc3ccccc3C(=O)N2NS(=O)(=O)c2ccccc2)cc1 (stereo not given),inactive
14,COc1cc(CNC2CCCC2)c(Br)cc1OCc1ccccc1,inactive
15,Cc1ccc(C(=O)N[C@H](C(=O)N2CCN(c3ncccn3)CC2)C(C)C)cc1,inactive
16,Cc1nnc(SC(C(=O)c2ccccc2)c2ccccc2)[nH]c1=O (stereo not given),inactive
17,CCOC(=O)C1=C(CC)OC(N)=C(C#N)C1c1ccc(F)cc1F (stereo not given),inactive
18,COc1ccc(NC(=O)C2=C(C)NC(=O)NC2c2ccccc2[N+](=O)[O-])cc1 (stereo not given),inactive
19,NC(=O)CCN1CCN(S(=O)(=O)/C=C/c2ccccc2)CC1,inactive
20,COc1ccccc1N1CCN(CC(=O)NCCc2ccc(S(N)(=O)=O)cc2)CC1,inactive
21,O=C(O)Cc1csc(-c2cccc(Oc3ccccc3)c2)n1,inactive
22,O=C(CN1CCCCCC1)NCCN1C(=O)S/C(=C\c2ccccc2Cl)C1=O,inactive

row,SMILES,outcome
1,CCOC(=O)c1cnn2c(SC)ncnc12,inactive
2,CCCCN1C(=O)C(CC(=O)NCc2cccs2)CC(C(=O)N2CCOCC2)=C1C (stereo not given),inactive
3,OCCC#Cc1ccc(CN2CCN(Cc3ccsc3)C(CCO)C2)cc1 (stereo not given),inactive
4,CCC(CC)C(=O)Nc1c2c(nn1-c1ccc(C)cc1)CS(=O)(=O)C2,inactive
5,Cc1cccc(NC(=O)CCn2c(=O)oc3ccccc32)c1,inactive
6,CCCCN(C(=O)CSCc1ccc(C)cc1)c1c(N)n(Cc2ccccc2)c(=O)[nH]c1=O,inactive
7,O=C(CN1CCCSc2ccccc21)N1CCN(S(=O)(=O)c2ccccc2)CC1,inactive
8,O=C(C1CCCO1)N1CCN(C(=O)C23CC4CC(CC(C4)C2)C3)CC1 (stereo not given),inactive
9,CCOC(=O)C(C(=O)c1ccccc1)C(c1ccccc1)c1nccc2ccccc12 (stereo not given),inactive
10,COc1cccc(N2CC(C(=O)NCc3n[nH]c(=O)c4ccccc34)CC2=O)c1 (stereo not given),inactive
11,CCCCS(=O)c1snnc1C (stereo not given),inactive
12,Cc1ccc(NC(=O)NC(=O)N(C2CCCCC2)S(=O)(=O)c2ccccc2)cc1,inactive
13,O=C(Nc1ccccc1C(=O)N1CCOCC1)c1ccc(CSc2ccccc2)cc1,inactive
14,CCN(CC)C(=O)C1=C(C)N(Cc2ccc(OC)cc2)C(=O)C(CC(=O)NCCCCc2ccccc2)C1 (stereo not given),inactive
15,CN(C)CCOCCOc1ccc(Cl)c2ccccc12,inactive
16,O=C(Nc1cccc([N+](=O)[O-])c1)Nc1ccc(Cl)cn1,inactive
17,O=C(NCC(F)(F)F)c1ccc(S(=O)(=O)NCCc2ccc3c(c2)OCCO3)cc1,inactive
18,CC(=O)c1cnc(SCC(=O)O)nc1C,inactive
19,CN(C(=O)COC(=O)c1ccc(Br)o1)c1c(N)n(Cc2ccccc2)c(=O)[nH]c1=O,inactive
20,COc1ccc(CNC(=O)C2CCN(S(=O)(=O)c3ccc(SC)cc3)CC2)cc1,inactive
21,CCOC(=O)c1sc(NC(=O)c2sc(C)nc2C)nc1C,inactive

# From PubChem BioAssay AID1347070 (National Center for Advancing Translational Sciences (NCATS), 2019)
